Test results reported in PubChem BioAssay (NCI).
About 83,000 compounds went through this panel and 20% of them were active in at least one assay; those are over-represented in the sample as a whole.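 Note: values are percent growth. 100 is the growth of untreated cells, values between 100 and 0 indicate rising inhibition; between -100 and 0 indicates cell death.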 Unmarked numbers belong to inactive results. Active and inactive are the calls of the source. How the source made its calls: active means growth percent below 10; inactive means the rest.

Each compound was assayed on HL-60(TB) leukemia (assay: NCI-60 one-dose screen, 48 h (100 = growth as untreated, 0 = no growth, -100 = all killed)). Conditions: 10 µM unless noted.
NNC(=O)CSc1nc2scc(-c3ccccc3)c2c(=O)n1-c1ccccc1 was tested, and the growth was 84%. CC(C)(C)c1[nH]nc2c1C(c1cc3ccccc3[nH]c1=O)Nc1cc(C(=O)OCc3ccccc3)ccc1N2 (stereo not given) was tested, and the growth was 54.5%. For Clc1ccc2c(c1)N(C1CCCN(Cc3ccccc3)C1)c1ccccc1S2 (stereo not given), the growth was 28.5%. O=C1/C(=C/c2cccc3cnccc23)Cc2cc(F)ccc21 gave a growth of 105%. Work on Nc1ccc(F)c(Cl)c1F yielded a growth of 95.6%. With CN(C)c1ccc(-c2cc(-c3ccc(Nc4nc(Nc5ccc(Cl)cc5)nc(Nc5ccc(Cl)cc5)n4)cc3)nc(N)c2C#N)cc1 the growth was 68%. FC(F)(F)c1ccc2nc(-c3nc(-c4ccccc4)n4ccccc34)[nH]c2c1 gave a growth of 108%. In the case of c1ccc(-c2nc([P+](c3ccccc3)(c3ccccc3)c3ccccc3)c(N3CCOCC3)o2)cc1, the growth is reported as -12% (active). c1ccc(CNc2nc(Nc3ccccc3)nc3ccccc23)cc1 was tested, and the growth was 95.6%. For CCN(CC)P(=O)(N(CC)CC)N(CCCSC/C=C(\C)CC/C=C(\C)CCC=C(C)C)CCCN1CCN(C)CC1, the growth was 83.3%. O=C(CSc1nc2c(n1Nc1ccccc1)-c1ccccc1SC2)Nc1nccs1 was tested, and the growth was 102%. With CCC1(C2CCCC2)NC(=O)NC1=O (stereo not given) the growth was 90.9%. Compound CCN(CC)c1ccc(/C=N/NC(=O)c2ccccc2Nc2ccnc(C(F)(F)F)c2)c(O)c1 has a growth of 60%. COCCCC/C(=N\OCCN)c1ccc(C(F)(F)F)cc1 showed a growth of 122%. CCOC(=O)c1nn(CC(O)c2ccccc2)c(NC(=O)Nc2cccc(F)c2)c1C (stereo not given) showed a growth of 108%. For O=C(Nc1cccc(C(F)(F)F)c1)Nc1ccc(OCc2nnc(-c3ccccc3)o2)c(F)c1, the growth was -4.69% (active). For Cc1cc(=O)oc2cc(OC(=O)N3CCN(C)CC3)ccc12, the growth was 106%. With O=C(Nc1cc(Cl)ccc1O)c1ccccc1Nc1ccnc(C(F)(F)F)c1 the growth was -38.1% (active). Compound COc1ccc(C2CC(c3ccc(Nc4nc(Nc5ccc(F)cc5)nc(Nc5ccc(F)cc5)n4)cc3)=NN2C(C)=O)cc1 (stereo not given) has a growth of 17.1%. In the case of CC(C)(C)c1ccc(C(O)CCCN2CCC(C(O)(c3ccccc3)c3ccccc3)CC2)cc1 (stereo not given), the growth is reported as -51.9% (active). For N#Cc1c(N)nc(Cl)c(C#N)c1C(=O)c1ccccc1, the growth was 6.29% (active). In the case of COc1ccc2nc(-c3ccc(OC)c(OC)c3)cc(-c3nnc(SCC(=O)Nc4ccc(C(C)=O)cc4)o3)c2c1, the growth is reported as 77.7%. In the case of O=C1Nc2ccccc2/C1=C/c1cccn1C(=O)c1ccc(Cl)s1, the growth is reported as 57.3%. For Cn1cnc2nc[nH]c2c1=S, the growth was 108%. CS(=O)(=O)Nc1cc(-c2ccc3ncnc(Nc4ccc(F)c(Cl)c4)c3c2)cnc1Cl was tested, and the growth was 1.75% (active). For COc1ccc2[nH]cc(/C=C3/C(=O)Nc4ccc(F)cc43)c2c1, the growth was 96.6%. With COc1cccc2c1C(=O)c1c(O)c3c(c(O)c1C2=O)C[C@@](O)(C(=O)CO)C[C@@H]3OC1C[C@H](N)[C@H](O)[C@H](C)O1 (stereo not given in full) the growth was -26.7% (active). COc1ccc2c(c1)/C(=C\c1sc(=S)[nH]c1O)C(C(=O)O)=N2 gave a growth of 101%. COc1ccc(-n2nnnc2-c2cn[nH]c2C(F)(F)F)cc1 gave a growth of 98.3%. With O=S(=O)(Nc1cccc(Cl)c1)c1ccc(-c2cnc(C3CC3)o2)cc1 the growth was 2.04% (active). With CCOC(=O)c1c2c(n3ccc(NC(=O)OC(C)(C)C)cc13)C(=O)c1ncccc1C2=O the growth was -34.2% (active). CCNc1nc(C(F)(F)F)nc2c1sc(=S)n2-c1ccccc1 was tested, and the growth was 98.9%. In the case of CCCCOc1ccc(/C(C)=N/Nc2cc(C)nc3ccc(Br)cc23)cc1, the growth is reported as 78.5%. With COc1ccc(-c2nc3sccn3c2/C=C/C(=O)c2cc(F)cc(F)c2)cc1 the growth was 60.4%. Compound NNc1ccc(S(N)(=O)=O)cc1 has a growth of 75.9%. For CCN(CC)CCNC(=O)C(F)(F)C(F)(F)C(F)(F)F, the growth was 108%. In the case of CCN1Cc2nc3sc(C)c(C)c3c(=O)n2C=C1C, the growth is reported as 1.07% (active). With COc1ccc2c3c(ccc2c1)C(=O)/C(=C\O)CC3 the growth was 75.1%. For CCOS(=O)(=O)c1ccc([N+](=O)[O-])cc1, the growth was 95.9%. CN1Cc2c(cc(CN3CCCCC3)n2C)C(c2ccc(Br)cc2)C1 (stereo not given) showed a growth of 83.8%.
